About 7,900 targets were measured; listed, in parts, are those with a hit and a random draw of the rest. About 0.6% of all pairs of compound and target were hits. A number with no mark means an inactive call.
Key:
Assay in all cases: log2 fold change, soluble protein after heating vs DMSO (PISA); higher = thermal stabilisation; K562 cells, 10 uM, 30 min; active = over 0.2 and 3.5 SD of the protein, either way, in both replicates (recomputed)
[1] = compound: COC1=CC=C(C=C1)CN2C=CC3=C2C=C(C=C3)C(=O)NO
How it was run: (§1)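 Soluble protein was quantified by TMTpro 16plex LC-MS/MS after channel sums were equalised. It was obtained as the supernatant after 21,000xg for 90 min from pooled aliquots of K562 cells (2×10^6 cells/mL, 10 μM compound, 30 min) heated for 3 min across 48°C-58°C and extracted in PBS with 0.5% NP-40 at 4°C. Thermal stability values are relative to control samples and come from duplicates. They are given as log2 fold changes.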

filanesib = compound: CON(C)C(=O)N1N=C(c2cc(F)ccc2F)S[C@@]1(CCCN)c1ccccc1 [filanesib]
How it was run: as §1

zotarolimus = compound: CO[C@H]1C[C@@H]2CC[C@@H](C)[C@@](O)(O2)C(=O)C(=O)N2CCCC[C@H]2C(=O)O[C@H]([C@H](C)C[C@@H]2CC[C@H](n3cnnn3)[C@H](OC)C2)CC(=O)[C@H](C)/C=C(\C)[C@@H](O)[C@@H](OC)C(=O)[C@H](C)C[C@H](C)/C=C/C=C/C=C/1C [zotarolimus]
How it was run: as §1

idasanutlin = compound: COc1cc(C(=O)O)ccc1NC(=O)[C@@H]1N[C@@H](CC(C)(C)C)[C@](C#N)(c2ccc(Cl)cc2F)[C@H]1c1cccc(Cl)c1F [idasanutlin]
How it was run: as §1

alisertib = compound: COc1cc(Nc2ncc3c(n2)-c2ccc(Cl)cc2C(c2c(F)cccc2OC)=NC3)ccc1C(=O)O [alisertib]
How it was run: as §1

[2] = compound: COc1cc2nc(-c3cc(F)ccc3O)nc(N[C@@H]3CNC[C@H]3C(C)(C)O)c2cc1OC
How it was run: as §1

gefitinib = compound: COc1cc2ncnc(Nc3ccc(F)c(Cl)c3)c2cc1OCCCN1CCOCC1 [gefitinib]
How it was run: as §1

[3] = compound: COc1cccc2cc(-c3nc([C@H]4CC[C@H](C(=O)O)CC4)n4ncnc(N)c34)[nH]c12
How it was run: as §1

lapatinib = compound: CS(=O)(=O)CCNCc1ccc(-c2ccc3ncnc(Nc4ccc(OCc5cccc(F)c5)c(Cl)c4)c3c2)o1 [lapatinib]
How it was run: as §1

pictilisib = compound: CS(=O)(=O)N1CCN(Cc2cc3nc(-c4cccc5[nH]ncc45)nc(N4CCOCC4)c3s2)CC1 [pictilisib]
How it was run: as §1

Sequence of UniProt P18065 (P18065 whole entry, looked up): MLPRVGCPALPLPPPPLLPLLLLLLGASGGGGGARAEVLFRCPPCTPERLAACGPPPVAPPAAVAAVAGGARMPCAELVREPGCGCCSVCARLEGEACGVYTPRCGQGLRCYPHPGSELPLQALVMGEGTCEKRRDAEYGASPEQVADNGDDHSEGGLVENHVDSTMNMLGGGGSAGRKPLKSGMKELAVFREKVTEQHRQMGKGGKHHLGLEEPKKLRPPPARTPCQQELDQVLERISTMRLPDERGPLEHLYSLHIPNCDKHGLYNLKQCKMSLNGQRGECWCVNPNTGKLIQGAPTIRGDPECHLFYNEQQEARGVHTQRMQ
Sequence of UniProt Q32MZ4 (Q32MZ4 whole entry, looked up): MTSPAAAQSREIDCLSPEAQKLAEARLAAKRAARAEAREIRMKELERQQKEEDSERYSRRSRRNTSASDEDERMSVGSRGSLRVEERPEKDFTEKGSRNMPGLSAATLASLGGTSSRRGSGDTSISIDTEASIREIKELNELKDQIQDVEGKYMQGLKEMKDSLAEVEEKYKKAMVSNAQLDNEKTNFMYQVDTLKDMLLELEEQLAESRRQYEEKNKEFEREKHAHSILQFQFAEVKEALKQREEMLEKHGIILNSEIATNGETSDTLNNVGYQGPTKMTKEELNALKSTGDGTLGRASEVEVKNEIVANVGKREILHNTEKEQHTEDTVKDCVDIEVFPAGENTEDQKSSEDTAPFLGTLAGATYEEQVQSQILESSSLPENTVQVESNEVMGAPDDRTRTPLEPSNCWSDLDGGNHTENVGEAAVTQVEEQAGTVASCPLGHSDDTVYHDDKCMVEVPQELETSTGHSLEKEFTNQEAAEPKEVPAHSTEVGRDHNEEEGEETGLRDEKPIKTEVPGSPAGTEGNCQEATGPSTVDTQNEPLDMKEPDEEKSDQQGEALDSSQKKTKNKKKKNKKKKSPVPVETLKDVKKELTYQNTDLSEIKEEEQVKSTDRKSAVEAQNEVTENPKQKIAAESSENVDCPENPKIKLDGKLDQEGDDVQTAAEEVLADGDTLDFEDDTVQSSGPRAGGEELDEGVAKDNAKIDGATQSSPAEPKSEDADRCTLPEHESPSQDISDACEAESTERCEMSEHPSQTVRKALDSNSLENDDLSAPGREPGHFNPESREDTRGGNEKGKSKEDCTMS
Sequence of UniProt Q13257 (Q13257 whole entry, looked up): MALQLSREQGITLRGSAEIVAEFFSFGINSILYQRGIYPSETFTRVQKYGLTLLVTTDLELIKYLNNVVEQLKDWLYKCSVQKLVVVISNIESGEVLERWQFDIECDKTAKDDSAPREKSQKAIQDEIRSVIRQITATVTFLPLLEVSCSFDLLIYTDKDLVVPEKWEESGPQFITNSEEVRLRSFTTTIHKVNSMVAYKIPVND
Sequence of UniProt Q9NVC6 (Q9NVC6 whole entry, looked up): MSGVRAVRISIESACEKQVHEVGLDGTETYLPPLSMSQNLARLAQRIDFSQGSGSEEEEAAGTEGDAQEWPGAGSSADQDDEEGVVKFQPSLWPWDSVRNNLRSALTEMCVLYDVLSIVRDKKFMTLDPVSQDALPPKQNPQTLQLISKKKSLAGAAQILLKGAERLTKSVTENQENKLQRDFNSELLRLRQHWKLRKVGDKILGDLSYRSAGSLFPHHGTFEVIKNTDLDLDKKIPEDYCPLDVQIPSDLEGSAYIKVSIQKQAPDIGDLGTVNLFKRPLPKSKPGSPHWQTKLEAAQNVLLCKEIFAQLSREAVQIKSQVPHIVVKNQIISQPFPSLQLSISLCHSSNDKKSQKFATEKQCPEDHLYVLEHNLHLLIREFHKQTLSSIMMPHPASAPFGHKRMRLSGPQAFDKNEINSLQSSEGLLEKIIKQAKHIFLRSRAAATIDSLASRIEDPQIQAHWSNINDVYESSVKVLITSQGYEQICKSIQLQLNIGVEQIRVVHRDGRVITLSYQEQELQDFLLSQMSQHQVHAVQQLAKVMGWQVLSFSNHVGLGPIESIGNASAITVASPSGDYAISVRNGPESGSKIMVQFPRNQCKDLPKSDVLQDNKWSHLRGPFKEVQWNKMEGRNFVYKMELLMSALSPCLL
Sequence of UniProt Q16539 (Q16539 whole entry, looked up): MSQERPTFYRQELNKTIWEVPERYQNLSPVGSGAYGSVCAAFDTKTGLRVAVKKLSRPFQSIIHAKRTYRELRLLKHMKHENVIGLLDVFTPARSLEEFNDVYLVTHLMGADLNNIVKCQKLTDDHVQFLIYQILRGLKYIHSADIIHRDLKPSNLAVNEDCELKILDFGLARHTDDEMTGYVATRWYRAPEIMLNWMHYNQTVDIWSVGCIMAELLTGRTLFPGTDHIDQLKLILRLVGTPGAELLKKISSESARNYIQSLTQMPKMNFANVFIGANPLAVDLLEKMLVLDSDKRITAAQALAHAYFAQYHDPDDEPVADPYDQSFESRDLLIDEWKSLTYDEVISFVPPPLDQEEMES
Sequence of UniProt Q9UBF1 (Q9UBF1 whole entry, looked up): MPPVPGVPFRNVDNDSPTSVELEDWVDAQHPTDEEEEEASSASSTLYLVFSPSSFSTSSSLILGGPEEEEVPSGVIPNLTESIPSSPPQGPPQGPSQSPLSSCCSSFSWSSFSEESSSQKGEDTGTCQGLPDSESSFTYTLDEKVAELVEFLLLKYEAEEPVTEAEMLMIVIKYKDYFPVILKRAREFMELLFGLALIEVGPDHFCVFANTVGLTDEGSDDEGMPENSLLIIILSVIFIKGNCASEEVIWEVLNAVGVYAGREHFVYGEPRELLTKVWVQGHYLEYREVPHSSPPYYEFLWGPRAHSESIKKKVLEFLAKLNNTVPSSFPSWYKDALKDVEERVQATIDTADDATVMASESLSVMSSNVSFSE
Sequence of UniProt Q9UHB6 (Q9UHB6 whole entry, looked up): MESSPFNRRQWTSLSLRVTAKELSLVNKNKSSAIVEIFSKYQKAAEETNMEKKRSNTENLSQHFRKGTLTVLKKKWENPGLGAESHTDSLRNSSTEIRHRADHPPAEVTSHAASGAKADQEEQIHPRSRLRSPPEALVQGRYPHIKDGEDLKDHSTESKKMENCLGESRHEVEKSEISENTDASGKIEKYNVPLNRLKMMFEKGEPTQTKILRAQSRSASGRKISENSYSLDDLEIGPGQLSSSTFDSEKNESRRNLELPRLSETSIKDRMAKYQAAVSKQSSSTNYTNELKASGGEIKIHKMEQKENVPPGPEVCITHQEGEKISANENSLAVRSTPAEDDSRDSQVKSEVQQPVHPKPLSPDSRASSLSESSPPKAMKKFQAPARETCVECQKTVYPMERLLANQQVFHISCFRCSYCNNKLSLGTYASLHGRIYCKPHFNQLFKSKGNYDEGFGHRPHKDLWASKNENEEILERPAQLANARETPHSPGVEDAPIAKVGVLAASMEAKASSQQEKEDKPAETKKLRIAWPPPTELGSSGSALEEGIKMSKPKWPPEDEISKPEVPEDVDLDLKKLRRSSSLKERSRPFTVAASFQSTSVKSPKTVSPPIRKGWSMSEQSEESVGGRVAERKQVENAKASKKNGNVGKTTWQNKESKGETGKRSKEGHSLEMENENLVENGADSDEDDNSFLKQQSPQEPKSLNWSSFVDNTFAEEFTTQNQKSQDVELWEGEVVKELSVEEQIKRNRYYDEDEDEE
Sequence of UniProt Q9Y2U8 (Q9Y2U8 whole entry, looked up): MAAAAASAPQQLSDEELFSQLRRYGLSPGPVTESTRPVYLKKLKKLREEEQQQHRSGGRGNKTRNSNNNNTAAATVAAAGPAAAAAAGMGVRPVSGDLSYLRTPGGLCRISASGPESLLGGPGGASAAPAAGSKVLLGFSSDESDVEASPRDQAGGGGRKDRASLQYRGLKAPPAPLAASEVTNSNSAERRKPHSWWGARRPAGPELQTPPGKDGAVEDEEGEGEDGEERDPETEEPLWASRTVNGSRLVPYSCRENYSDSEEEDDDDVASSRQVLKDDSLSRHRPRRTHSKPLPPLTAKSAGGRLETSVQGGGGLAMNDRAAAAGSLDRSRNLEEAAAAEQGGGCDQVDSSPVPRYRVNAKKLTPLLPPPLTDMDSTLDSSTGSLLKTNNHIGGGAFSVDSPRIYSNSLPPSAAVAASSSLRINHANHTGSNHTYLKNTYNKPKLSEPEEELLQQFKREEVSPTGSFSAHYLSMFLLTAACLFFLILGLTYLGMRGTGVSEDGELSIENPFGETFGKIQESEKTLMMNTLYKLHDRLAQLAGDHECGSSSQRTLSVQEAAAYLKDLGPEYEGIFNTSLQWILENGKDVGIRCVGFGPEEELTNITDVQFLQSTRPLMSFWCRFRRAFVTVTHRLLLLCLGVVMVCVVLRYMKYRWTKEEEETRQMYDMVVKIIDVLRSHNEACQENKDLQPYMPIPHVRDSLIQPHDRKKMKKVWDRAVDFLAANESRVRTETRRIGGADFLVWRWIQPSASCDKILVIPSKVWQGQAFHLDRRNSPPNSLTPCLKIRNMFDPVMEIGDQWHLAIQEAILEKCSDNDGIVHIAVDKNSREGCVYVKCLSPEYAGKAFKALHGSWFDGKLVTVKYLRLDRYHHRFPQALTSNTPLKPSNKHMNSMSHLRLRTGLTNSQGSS
Sequence of UniProt O95372 (O95372 whole entry, looked up): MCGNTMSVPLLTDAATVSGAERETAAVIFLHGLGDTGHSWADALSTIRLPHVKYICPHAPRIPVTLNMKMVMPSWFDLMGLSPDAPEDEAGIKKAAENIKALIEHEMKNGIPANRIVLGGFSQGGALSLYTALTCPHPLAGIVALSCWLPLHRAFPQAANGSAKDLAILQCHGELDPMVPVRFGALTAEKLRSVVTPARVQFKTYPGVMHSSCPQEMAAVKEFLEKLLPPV
Sequence of UniProt O14880 (O14880 whole entry, looked up): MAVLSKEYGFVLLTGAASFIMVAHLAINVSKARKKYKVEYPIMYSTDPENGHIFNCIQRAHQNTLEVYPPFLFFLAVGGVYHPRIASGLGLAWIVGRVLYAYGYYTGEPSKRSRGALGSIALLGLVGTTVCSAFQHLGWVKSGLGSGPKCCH

Target	log2 fold change [1]	log2 fold change (filanesib)	log2 fold change (zotarolimus)	log2 fold change (idasanutlin)	log2 fold change (alisertib)	log2 fold change [2]	log2 fold change (gefitinib)	log2 fold change [3]	log2 fold change (lapatinib)	log2 fold change (pictilisib)
MIER1 isoform 12 (UniProt Q8N108)	-0.041	-0.067	-0.015	-0.04	-0.023	-0.039	-0.001	0.014	0.011	-0.066
MGST3 (UniProt O14880)	-0.021	-0.035	-0.005	0.012	0.008	0.001	0.002	0.018	-0.009	0.004
MED17 (UniProt Q9NVC6)	0.004	0.019	-0.052	0.166	-0.08	0.044	0.016	-0.018	-0.063	0.089
LRRFIP1 (UniProt Q32MZ4)	-0.014	0.022	-0.034	0.019	-0.031	0.023	-0.007	0.025	-0.012	-0.027
KDM1A isoform 2 (UniProt O60341)	0.019	0.004	-0.009	-0.03	-0.055	0.07	0.022	-0.036	0.068	-0.008
IRF2BPL (UniProt Q9H1B7)	0.283	-0.025	0.029	0.033	0.058	0.015	-0.016	-0.027	-0.015	0.071
ILK (UniProt Q13418)	-0.444 (active)	0.023	-0.052	0.021	0.038	0.036	0.007	0	-0.05	0.068
MAPK14 (UniProt Q16539)	0.024	-0.055	0.059	-0.361	-0.014	0.014	0.796 (active)	0.303	-0.002	-0.05
MAGEC2 (UniProt Q9UBF1)	0.018	-0.032	0.039	-0.045	-0.044	0.015	-0.018	-0.005	-0.004	0.058
IPO11 isoform 2 (UniProt Q9UI26)	0.036	-0.045	0.002	-0.087	-0.023	-0.006	-0.049	0.04	0.005	0.028
LNPK (UniProt Q9C0E8)	0.007	-0.005	-0.049	-0.002	-0.034	0.001	0.025	0.079	-0.008	0.017
KHDRBS1 (UniProt Q07666)	0.06	0.041	-0.012	0.002	0.014	0.129	0.026	0.008	-0.072	-0.072
MDN1 (UniProt Q9NU22)	0.066	-0.095	-0.002	-0.058	-0.056	-0.031	-0.003	0.022	-0.005	0.001
MCUR1 (UniProt Q96AQ8)	-0.042	0.019	-0.002	-0.13	0.009	0.181	0.009	0.052	-0.009	0.087
LUC7L3 (UniProt O95232)	0.106	0.083	0.003	0.031	-0.009	0.021	-0.04	0.011	0.045	0.011
LYN (UniProt P07948)	-0.074	0.021	0.07	-0.01	0.002	0.259	-0.036	0.081	0.011	0.112
KCT2 (UniProt Q8NC54)	-0.015	-0.036	-0.044	-0.029	-0.074	0.021	0.032	0.039	-0.002	0.023
LMBRD2 (UniProt Q68DH5)	-0.031	-0.095	0.108	-0.012	-0.035	0.025	0.082	-0.021	0.026	0.057
LYPLA2 (UniProt O95372)	0.188	0.014	0.002	0.027	0.121	-0.23	0.047	0.044	-0.048	-0.026
INPP1 (UniProt P49441)	-0.086	-0.019	0.048	-0.123	-0.056	0.101	-0.031	0.03	-0.049	-0.116
IGFBP2 (UniProt P18065)	0.117	-0.238	-0.846 (active)	0.439	0.11	-0.056	-0.228	0.363	-0.025	-0.252
LEMD3 (UniProt Q9Y2U8)	0.036	0	0.107	-0.023	0.073	-0.001	-0.013	0.069	0.044	0.047
LUZP1 (UniProt Q86V48)	-0.08	0.552 (active)	-0.059	0.03	-0.081	-0.036	0.051	-0.117	0.041	0.07
LARP4B (UniProt Q92615)	0.035	0.056	0.004	0.053	-0.054	-0.108	0.011	-0.06	0.081	-0.009
LIMA1 isoform 4 (UniProt Q9UHB6)	-0.044	0.178	0.021	0.008	-0.028	0.171	0.077	0.11	-0.126	-0.1
MAD2L1 (UniProt Q13257)	-0.024	-0.042	0.034	-0.12	-0.003	0.048	0.008	0.01	-0.064	0.024
LPIN1 isoform 7 (UniProt Q14693)	-0.079	0.047	-0.048	-0.03	0.046	0.017	-0.018	-0.041	-0.101	-0.035
IKZF1 (UniProt Q13422)	-0.045	-0.136	0.004	0.037	-0.019	0.01	0.128	0.039	-0.041	0.026
LRBA, A0A494BZW2	0.006	-0.136	-0.127	-0.207	0.001	0.453	-0.026	0.046	-0.097	0.095

Reference: the supplement of paper PMC10849652
